Source: PubChem BioAssay (NCATS)
Inconclusive results are not listed. Active and inactive are the calls of the source. Calls come from the whole dose curve; as a rule, active = well fitted cell-killing curve with a large enough effect; inconclusive = small, poorly fitted or top-dose-only effect, or effect the other way; inactive = no such curve, though single readings can be large or run the other way.

assay: Quantitative High-Throughput drug screen in 47 multiple myeloma cell lines against the NCATS MIPE library collection: INA6_PLB cell viability assay (AID 1918965; note: nearly all actives have a fitted effect of over 55% in size); conditions: INA6 myeloma viability, CellTiter-Glo ATP luminescence, 48 h; series mostly up to 45.8 µM
Description: PI: Beverly A. Mock Ph.D.
Laboratory of Cancer Biology and Genetics,
Center for Cancer Research, National Cancer Institute,
National Institute of Health, Bethesda, Maryland
Drug resistance and disease progression are common in multiple myeloma (MM) patients, underscoring the need for new therapeutic combinations. […] We hypothesized that effective combinations would reduce MYC expression and enhance p16 activity. […] These preclinical data identify potentially useful drug combinations for evaluation in drug-resistant MM and reveal potential mechanisms of combined drug sensitivity.
Described herein is the primary MIPE qHTS used to cherrypick compounds. Validated compounds were then further tested for potential synergistic activiy.
[1] Peat TJ, Gaikwad SM, Dubois W, Gyabaah-Kessie N, Zhang S, Gorjifard S, Phyo Z, Andres M, Hughitt VK, Simpson RM, Miller MA, Girvin AT, Taylor A, Williams D, D'Antonio N, Zhang Y, Rajagopalan A, Flietner E, Wilson K, Zhang X, Shinn P, Klumpp-Thomas C, McKnight C, Itkin Z, Chen L, Kazandijian D, Zhang J, Michalowski AM, Simmons JK, Keats J, Thomas CJ, Mock BA. Drug combinations identified by high-throughput screening promote cell cycle transition and upregulate Smad pathways in myeloma. Cancer Lett. 2023 Aug 1;568:216284. doi: 10.1016/j.canlet.2023.216284. Epub 2023 Jun 24. PMID: 37356470; PMCID: PMC10408729.
SEQUENCE No. (e.g., 1, 2, 3, etc.); […] (e.g., Cells, Incubation, Reagent, etc.); VALUE and DESCRIPTION.
1; Cells; 5 uL; white, solid bottom 1536-well Greiner assay plate.
2; Compounds; 23 nL; Kalypsis pin tool (Wako USA) equipped with a 1536-well pin head to transfer to the assay plates.
3; Incubation; 48 hours; 37C incubation.
4; Reagent;5uL; CellTiter Glo (Promega).
5; Detector; 425V; Luminescence; Viewlux PerkinElmer.
NOTES (numbers refer to Sequence numbers above)
1. The cell-based screening methods employed in this study were like those previously published. Briefly, the corresponding myeloma cell lines were screened in 1,536-well plates with 500 cells, 5-uL per well for inhibition of cell viability (assessed by measuring ATP levels with CellTiterGlo).
2. NCATS MIPE 4.0 library of approved and investigational drugs were added using the Kalypsis pin tool. Wells treated with DMSO only for 100% viability and media only wells for 0% viability were used as controls.
3. The assay plates were covered and incubated for 48 hours in a 37C, 5% CO2 incubator with controlled humidity.
4. After 48 hours, CellTilter-GloTM luminescent substrate mix (Promega) reagent was added to the assay plate and plates we incubated for 5 min at room temperature.
5. Signal was measured as median relative luminescence units on a ViewLux (PerkinElmer) multiplate reader.
[1] Heske CM, Davis MI, Baumgart JT, Wilson K, Gormally MV, Chen L, Zhang X, Ceribelli M, Duveau DY, Guha R, Ferrer M, Arnaldez FI, Ji J, Tran HL, Zhang Y, Mendoza A, Helman LJ, Thomas CJ. Matrix Screen Identifies Synergistic Combination of PARP Inhibitors and Nicotinamide Phosphoribosyltransferase (NAMPT) Inhibitors in Ewing Sarcoma. Clin Cancer Res. 2017 Dec 1;23(23):7301-7311. doi: 10.1158/1078-0432.CCR-17-1121. Epub 2017 Sep 12. PMID: 28899971; PMCID: PMC6636827.
Potency is the fitted concentration of half-maximal effect.

Row | Compound | Potency
1 | COc1cc(-c2nn(C3CCC(N4CCN(C(C)=O)CC4)CC3)c3ncnc(N)c23)ccc1NC(=O)c1cc2ccccc2n1C (stereo not given) | 2960 nM (active)
2 | OCc1ccc(-c2ccc(-c3ccc(CO)s3)o2)s1 | 2640 nM (active)
3 | COc1cc(Nc2ncc(F)c(Nc3ccc4c(n3)N(COP(=O)(O)O)C(=O)C(C)(C)O4)n2)cc(OC)c1OC | 833 nM (active)
4 | COC(=O)[C@]12CCC(C)(C)C[C@@H]1[C@@H]1C(=O)C=C3[C@@]4(C)C=C(C#N)C(=O)C(C)(C)[C@@H]4CC[C@@]3(C)[C@]1(C)CC2 | 59 nM (active)
5 | CCCNC(=O)Nc1ccc(Oc2ncnc3cc(OC)c(OC)cc23)cc1Cl | inactive
6 | CC(C)=CCCC(C)=CCCC(C)=CCSc1ccccc1C(=O)O | 18700 nM (active)
7 | CC(C)c1cnn2c(NCc3ccccc3)cc(N[C@@H](CO)[C@H](O)CO)nc12 | 166 nM (active)
8 | COc1cc(C)c(Sc2cnc(NC(=O)c3ccc(CNC(C)C(C)C)cc3)s2)cc1C(=O)N1CCN(C(C)=O)CC1 (stereo not given) | 18700 nM (active)
9 | CNC(=O)c1ccccc1Nc1nc(Nc2ccc(N3CCOCC3)cc2OC)ncc1Cl | 5260 nM (active)
10 | C=CC(=O)Nc1cccc(Oc2nc(Nc3ccc(N4CCN(C)CC4)cc3OC)ncc2Cl)c1 | 469 nM (active)
11 | O=C(O)c1ccc2cc(-c3ccc(O)c(C45CC6CC(CC(C6)C4)C5)c3)ccc2c1 | 264 nM (active)
12 | CCCCOc1c(C(=O)c2c(F)cc(C)cc2F)cnc2n[nH]cc12 | 4180 nM (active)
13 | CN(C)CC=CC(=O)Nc1cc2c(Nc3ccc(F)c(Cl)c3)ncnc2cc1O[C@H]1CCOC1 | 2090 nM (active)
14 | COc1cccc(-c2ccc(NC(=O)C3=C(C(=O)O)CCC3)c(F)c2)c1 | 4690 nM (active)
15 | Fc1cc(-c2cccc3ncc(-c4cnn(C5CCNCC5)c4)nc23)cc(F)c1CN1CCOCC1 | 4180 nM (active)
16 | COC(=O)C1=C(C)NC(C)=C(C(=O)OCCN2CCN(C(c3ccccc3)c3ccccc3)CC2)C1c1cccc([N+](=O)[O-])c1 (stereo not given) | inactive
17 | CC(C)C[C@H](NC(=O)CNC(=O)c1cc(Cl)ccc1Cl)B(O)O | 37.2 nM (active)
18 | C=CC(=O)Nc1cc2c(Nc3ccc(F)c(Cl)c3)ncnc2cc1C#CC(C)(C)N1CCN(C)CC1 | 418 nM (active)
19 | NC(=O)c1c(OCc2c(F)cc(Br)cc2F)nsc1NC(=O)NCCCCN1CCCC1 | 18700 nM (active)
20 | CN(C)CCCN=c1c2ccccc2n(C)c2[nH]c(=O)n(C)c(=O)c12 | 3720 nM (active)

Row | Compound | Potency
21 | CC(C)c1ccccc1Cc1cc(C(=O)Nc2ccc(S(=O)(=O)c3ccccc3C(C)(C)C)cc2)c(O)c(O)c1O | 5260 nM (active)
22 | N#Cc1c(O)c2c(-c3ccc(-c4ccccc4O)cc3)csc2[nH]c1=O | inactive
23 | COc1ccc(F)c(F)c1C(=O)c1cnc(NC2CCN(S(C)(=O)=O)CC2)nc1N | 1320 nM (active)
24 | CN(C)Cc1c(C(=O)NCCOc2ccc(C(=O)NO)cc2)oc2ccccc12 | 187 nM (active)
25 | Cc1ccc(C(=O)Nc2cccc(C(F)(F)F)c2)cc1-c1ccc2nc(NCCN3CCOCC3)ncc2c1 | 3320 nM (active)
26 | CC(C)c1nn(-c2c(Cl)cccc2Cl)c2nc(Cc3ccc(OCCO)cc3)[nH]c(=O)c12 | 83.3 nM (active)
27 | Nc1nc(Nc2ccc(S(N)(=O)=O)cc2)nn1C(=O)c1c(F)cccc1F | 1480 nM (active)
28 | Cc1c(NC(=O)OC[C@@H]2COCCN2)cn2ncnc(Nc3ccc4c(cnn4Cc4cccc(F)c4)c3)c12 | 3320 nM (active)
29 | O=C(O)C1(Cc2cccc(Nc3nccs3)n2)CCC(Oc2cccc(Cl)c2F)CC1 (stereo not given) | 235 nM (active)
30 | CC(C)CC(=O)Nc1n[nH]c2c1CN(C(=O)C1CCN(C)CC1)C2(C)C | 296 nM (active)
31 | CCCCN1CCC(CNC(=O)c2c3n(c4ccccc24)CCCO3)CC1 | 16600 nM (active)
32 | O=C(C=Cc1c(C(=O)O)[nH]c2cc(Cl)cc(Cl)c12)Nc1ccccc1 | inactive
33 | CC[C@@]1(O)C(=O)OCc2c1cc1n(c2=O)Cc2cc3cc(O)ccc3nc2-1 | 16.6 nM (active)
34 | O=C(O)c1ccc2c(c1)nc(Nc1cccc(Cl)c1)c1ccncc12 | 1660 nM (active)
35 | Cc1cn2c(-c3cn[nH]c3)cnc2c(Nc2ccc(C(=O)N3CCNCC3)cc2F)n1 | 16600 nM (active)
36 | CCN1CCN(Cc2ccc(-c3cc4c(N[C@H](C)c5ccccc5)ncnc4[nH]3)cc2)CC1 | 418 nM (active)
37 | Cc1ccc(-c2ncn(-c3ccc(Nc4nccc(-c5cccc(N6CCOCC6)c5)n4)cc3)n2)cn1 | 66.2 nM (active)
38 | COc1cccc2c(NCc3ccccc3)nc(-n3c(N)nc4ccccc43)nc12 | 3720 nM (active)
39 | CC(=O)Nc1sc2c(c1-c1nc3ccccc3s1)CNC2 | 3720 nM (active)
40 | COc1ccc(C(=O)CC2(O)C(=O)Nc3c(Cl)ccc(Cl)c32)cc1 (stereo not given) | 2350 nM (active)
